Reference: PubChem BioAssay (NCI)
The panel holds about 83,000 compounds, 20% with a hit somewhere; the sample as a whole holds those more often.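 Negative percent growth values reflect cell death: -40 means 40% of the cells present at the start died, and -100 means all died.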 A number with no mark means an inactive call. Activity calls are given as the source filed them. The calls were made as follows: active = growth percent below 10; inactive = the rest.

system: SF-295 CNS; assay: NCI-60 one-dose screen, 48 h (100 = growth as untreated, 0 = no growth, -100 = all killed); details: 10 µM

With `CCNCCCCNCCCCNCCCCNCCCCNCC` as the compound, how does the growth read?
The growth was 62.3%.

With `CC1=CC(C)(C)NC(=S)N1c1ccc(S(=O)(=O)O)c2cccc(S(=O)(=O)O)c12` as the compound, how does the growth read?
The growth was 113%.

How did the growth turn out when `O=c1[nH]cc(Cl)cc1O` was run?
Its growth is 82.4%.

Which growth does the source give for `CC(C)=NNc1ccc([N+](=O)[O-])cc1[N+](=O)[O-]` here?
The growth was 69.8%.

`CC1CC(O)CC(C)(C)C1` (stereo unspecified) was tested. Which growth did it give?
The growth was 98.7%.

With `CCOC(=O)CNN` as the compound, how does the growth read?
Its growth is 102%.

With `CCOC(=O)c1ccc(NC(=S)P(=O)(c2ccccc2)c2ccccc2)cc1` as the compound, how does the growth read?
The growth was 104%.

Which growth does the source give for `O=C(Nc1cccc(NC(=O)Nc2cc(C(F)(F)F)ccc2Cl)c1)Nc1cc(C(F)(F)F)ccc1Cl` here?
The growth was -23.9% (active).

With `COc1cc(-c2ccc(NC(=O)NC3CC3)c(OC)c2)ccc1NC(=O)NC1CC1` as the compound, how does the growth read?
Its growth is 75.9%.

`Oc1ccc2c(c1)OCC1(O)Cc3cc(O)c(O)cc3C21` (stereo unspecified) was tested. Which growth did it give?
Its growth is 97.1%.

For `COc1ccc(Oc2c(I)cc(CC(NC(C)=O)C(=O)O)cc2I)cc1` (stereo unspecified), which growth is on record?
The growth was 62.3%.

With `CCCCC/C=N/Nc1nc(C)cc(=O)[nH]1` as the compound, how does the growth read?
Its growth is 88.8%.

`CN(C)C(C)(C)CC(C)(C)C` was tested. Which growth did it give?
The growth was 104%.

How did the growth turn out when `CN(C)C(=O)Oc1cccc([N+](C)(C)C)c1` was run?
Its growth is 96.8%.

With `CC12CC3CC1C(C(=O)O2)C3C(=O)O` (stereo unspecified) as the compound, how does the growth read?
Its growth is 101%.

With `CCN(CC)c1ccc2nc3ccc(=[N+](CC)CC)cc-3oc2c1` as the compound, how does the growth read?
The growth was 1.09% (active).

How did the growth turn out when `O=C(NC1CCCCC1)OCc1c(COC(=O)NC2CCCCC2)c(-c2ccc(Cl)c(Cl)c2)n2c1CCC2` was run?
The growth was 24.7%.

For `N#CCCN(CCCN1CCOCC1)CN1C(=O)c2ccccc2C1=O`, which growth is on record?
The growth was 98.6%.

system: SF-539 CNS; assay: as above; details: 10 µM

How did the growth turn out when `CC(=O)OC1CC2C(C)(C)OC3CC(=O)OCC32C2CCC3(C)C(=CCC3c3ccoc3)C12C` (stereo unspecified) was run?
Its growth is 104%.

With `CCC(O)CC(CC)CO` (stereo unspecified) as the compound, how does the growth read?
The growth was 99.4%.

`CC(=Nc1ccccc1)C1=C(O)C(Cc2cccc(F)c2)NC1=O` (stereo unspecified) was tested. Which growth did it give?
Its growth is -17.5% (active).

`Cc1c(O)cccc1O` was tested. Which growth did it give?
The growth was 103%.

For `CC1CCCCN1C(=S)Nc1ccc(S(=O)(=O)N2CCCCC2)cc1` (stereo unspecified), which growth is on record?
The growth was 96.9%.

How did the growth turn out when `C=C1CC/C=C(\C)C(=O)C[C@@H]2[C@@H]1CC2(C)C` was run?
The growth was 107%.

How did the growth turn out when `N#C/C(=C\c1cc(O)c(O)c(O)c1)C(N)=O` was run?
Its growth is 94%.

For `C#CCSc1nnnn1-c1ccc(Br)c(C)c1`, which growth is on record?
The growth was 89%.

`Brc1cnc2ccccc2c1` was tested. Which growth did it give?
Its growth is 103%.

`O=C1C=C(O)C(=O)C=C1O` was tested. Which growth did it give?
The growth was 98.7%.

How did the growth turn out when `COC(=O)Nc1nc2ccc(C(=O)c3ccc(F)cc3)cc2[nH]1` was run?
The growth was -21.8% (active).

`CCOC(=O)C1=C(C)NC(=O)NC1c1cccs1` (stereo unspecified) was tested. Which growth did it give?
The growth was 103%.

With `CCOC(=O)Nc1cc2c(c(N)n1)N=C(c1ccccc1)CO2` as the compound, how does the growth read?
Its growth is 1.93% (active).

Which growth does the source give for `COC(=O)c1cccnc1` here?
Its growth is 91.1%.

Which growth does the source give for `O=[N+]([O-])c1cccc(C(F)(F)F)c1` here?
Its growth is 102%.

`CC(=O)Cc1ccc(-c2ccccc2)cc1` was tested. Which growth did it give?
The growth was 108%.

How did the growth turn out when `Cc1ccc(C(=O)NC2c3ccccc3Oc3ccccc32)cc1` was run?
The growth was 61.3%.

With `CC1(c2ccccc2)NC(=O)NC1=O` (stereo unspecified) as the compound, how does the growth read?
The growth was 117%.

Which growth does the source give for `COc1cc2c3c(n(C)c(=O)c2cc1OC)-c1cc2c(cc1C3=O)OCO2` here?
The growth was 63.7%.

For `O=[N+]([O-])c1ccc(-c2ncc(-c3ccc(Br)cc3)o2)cc1`, which growth is on record?
Its growth is 101%.

With `CCNCCCCNCCCCNCCCCNCCCCNCC` as the compound, how does the growth read?
Its growth is 122%.

How did the growth turn out when `CC1=CC(C)(C)NC(=S)N1c1ccc(S(=O)(=O)O)c2cccc(S(=O)(=O)O)c12` was run?
The growth was 105%.

For `O=c1[nH]cc(Cl)cc1O`, which growth is on record?
Its growth is 96%.

With `CC(C)=NNc1ccc([N+](=O)[O-])cc1[N+](=O)[O-]` as the compound, how does the growth read?
Its growth is 95.6%.

For `CC1CC(O)CC(C)(C)C1` (stereo unspecified), which growth is on record?
The growth was 95.2%.

With `CCOC(=O)CNN` as the compound, how does the growth read?
Its growth is 108%.

`CCOC(=O)c1ccc(NC(=S)P(=O)(c2ccccc2)c2ccccc2)cc1` was tested. Which growth did it give?
The growth was 106%.

With `O=C(Nc1cccc(NC(=O)Nc2cc(C(F)(F)F)ccc2Cl)c1)Nc1cc(C(F)(F)F)ccc1Cl` as the compound, how does the growth read?
The growth was 34%.

`COc1cc(-c2ccc(NC(=O)NC3CC3)c(OC)c2)ccc1NC(=O)NC1CC1` was tested. Which growth did it give?
The growth was 67.2%.

`Oc1ccc2c(c1)OCC1(O)Cc3cc(O)c(O)cc3C21` (stereo unspecified) was tested. Which growth did it give?
Its growth is 91.7%.

`COc1ccc(Oc2c(I)cc(CC(NC(C)=O)C(=O)O)cc2I)cc1` (stereo unspecified) was tested. Which growth did it give?
The growth was 111%.

How did the growth turn out when `CCCCC/C=N/Nc1nc(C)cc(=O)[nH]1` was run?
Its growth is 108%.

For `CN(C)C(C)(C)CC(C)(C)C`, which growth is on record?
The growth was 94.1%.

For `CN(C)C(=O)Oc1cccc([N+](C)(C)C)c1`, which growth is on record?
The growth was 106%.

`CC12CC3CC1C(C(=O)O2)C3C(=O)O` (stereo unspecified) was tested. Which growth did it give?
Its growth is 97.4%.

How did the growth turn out when `CCN(CC)c1ccc2nc3ccc(=[N+](CC)CC)cc-3oc2c1` was run?
Its growth is 21.2%.

How did the growth turn out when `O=C(NC1CCCCC1)OCc1c(COC(=O)NC2CCCCC2)c(-c2ccc(Cl)c(Cl)c2)n2c1CCC2` was run?
Its growth is 20.1%.

`N#CCCN(CCCN1CCOCC1)CN1C(=O)c2ccccc2C1=O` was tested. Which growth did it give?
Its growth is 110%.
